# Calls of active or inactive are those of the source. How the source made its calls: active means hit-call score of the fitted dose curve at least 0.9, where 1 is the maximum; inactive means score below 0.9.
# Biological target: human Histamine Receptor H1, HRH1 (gene 3269) (UniProt P35367)
# Assay: ERF_FR_GPCR_hHRH1: Eurofins (ERF) G Protein-Coupled Receptor (GPCR) Radioligand Binding LeadHunter Assay for human Histamine Receptor H1 Antagonism, conducted at France lab site
# Method: ERF_FR_GPCR_hHRH1 is a biochemical, single-readout assay that uses extracted gene-proteins in a cell-free assay. Measurements were taken 1 hour after chemical dosing in a 96-well plate. See H1 Human Histamine GPCR Binding (Antagonist Radioligand) Assay, Cerep.ERF_FR_GPCR_hHRH1 is an assay component calculated from the ERF_FR_GPCR_hHRH1 assay. It is designed to measure radioligand binding using a type of binding reporter as detected by scintillation counting with radiometry technology.Data from the assay component ERF_FR_GPCR_hHRH1 was analyzed at the assay endpoint, ERF_FR_GPCR_hHRH1, in the positive analysis fitting direction relative to DMSO as the negative control and baseline of activity. Using a type of binding reporter, loss-of-signal activity can be used to understand changes in binding as they relate to gene HRH1. To generalize the intended target to other relatable targets, this assay endpoint is annotated to the gpcr intended target family, where the subfamily is histamine.
# Human cells are incubated for 60 minutes at room temprature with [3H]pyrilamine ligand (1 nM) and Pyrilamine as control inhibitor. Test Sample Requirements: Minimum for 1) Screen: 60 ul of 10 mM stock -OR- 1 mg (pre-weighed) for 10 uM final testing. 2) Dose Response: 90 ul of 10 mM stock -OR- 1 mg (pre-weighed) for a top concentration at 10 uM.
# human Histamine Receptor H1, HRH1 (gene 3269), sequence (P35367 whole entry, looked up): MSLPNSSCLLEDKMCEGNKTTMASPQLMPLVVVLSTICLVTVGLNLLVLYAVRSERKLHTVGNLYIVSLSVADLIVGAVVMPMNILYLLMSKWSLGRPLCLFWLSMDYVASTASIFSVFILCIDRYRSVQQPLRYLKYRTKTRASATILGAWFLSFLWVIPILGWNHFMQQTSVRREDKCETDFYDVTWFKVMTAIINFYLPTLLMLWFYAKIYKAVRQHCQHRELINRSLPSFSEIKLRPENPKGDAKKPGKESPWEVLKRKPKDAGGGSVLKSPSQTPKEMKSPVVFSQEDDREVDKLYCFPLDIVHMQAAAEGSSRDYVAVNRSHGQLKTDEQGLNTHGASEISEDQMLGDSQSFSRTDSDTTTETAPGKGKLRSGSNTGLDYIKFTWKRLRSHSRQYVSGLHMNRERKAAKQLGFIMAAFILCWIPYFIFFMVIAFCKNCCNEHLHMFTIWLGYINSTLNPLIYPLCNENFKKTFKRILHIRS
row,SMILES,AC50
1,O=C(/C=C/c1ccc(O)cc1)CC(=O)/C=C/c1ccc(O)cc1,1460 nM (active)
